High-throughput results deposited in PubChem by several laboratories.
PrP UTR inh = inhibition of PrP 5' UTR reporter expression. cell-based PrP 5' UTR mRNA reporter, plate reader. inhibition, % (concentration not given with the values). 340,000 tested, 0.35% active; in the data active = inhibition above about 52%; also: 0 = median of the neutral control wells
PrPC surface inh = inhibitors of human cell surface prion protein PrPC, primary screen, cell-based, TR-FRET. Major prion protein (Homo sapiens), P04156. TR-FRET read-out. inhibition, % at 13.8 µM. 370,000 tested, 0.43% active. AID 720596, 2013; in the data active = inhibition above about 24%; also: 0% = median of the test wells and 100% = reference compound wells
FBA Mtb inh = Mtb FBA enzyme inhibitors, primary screen, biochemical, fluorescence, strain H37Rv; Fructose-bisphosphate aldolase (Mycobacterium tuberculosis (strain ATCC 25618 / H37Rv)), …; inhibition, % at 1 µM; 360,000 tested, 2.3% active; purified M. tuberculosis FBA, fluorescence read-out;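 also: 0% = vehicle and 100% = reference inhibitor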
Mtb hypoxia rep = PubChem AID 1159583. M. tuberculosis hypoxia-regulated fluorescent reporter, fluorescence. fluorescence inhibition, % (no concentration beside the values). 300,000 tested, 0.1% active; in the data active = fluorescence inhibition mostly above about 23%, no sharp cut-off; inactive = mostly below about 17%
Yp Topo-I inh = Yersinia pestis topoisomerase I inhibitors, primary screen, biochemical, cleavage product accumulation, plate reader, single point; DNA topoisomerase I (Yersinia pestis CO92); Y. pestis Topo-I cleavage product accumulation; activity, % at 10 µM; 360,000 tested, 0.064% active; AID 504884, 2011; in the data active = activity above about 50%, passing the limit was not always enough
GDH-TPI counter-1 = GDH-TPI coupling enzyme inhibitors, primary screen, artefact control for M. tuberculosis FBA inhibitor project, biochemical, absorbance, full deck; GDH-TPI coupled enzyme counterscreen, NADH absorbance; inhibition, % at 4.8 µM; 360,000 tested, 1.2% active; AID 588335, 2011; in the data active = inhibition above about 30%;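 also: 0% = DMSO wells and 100% = wells lacking the enzyme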
PrP 5UTR single = prion 5' UTR mRNA inhibition, cherry-pick retest; shares compounds with PrP UTR inh; cell-based prion protein 5' UTR reporter, plate reader; inhibition, % at 2.5 µM; 1,100 tested, 48% active; AID 504592, 2011; in the data active = inhibition above about 54%
Mtb FBA confirm = M. tuberculosis aldolase blockers, biochemical, fluorescence, strain H37Rv, confirmation | AID 651616, 2012 | shares compounds with FBA Mtb inh | 5,600 tested, 78% active | inhibition, % at 1 µM | purified M. tuberculosis FBA, fluorescence read-out;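 also: 0% = vehicle wells and 100% = reference inhibitor wells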
GDH-TPI counter-2 = GDH-TPI coupling enzyme inhibitors, artefact control for M. tuberculosis FBA inhibitor project, biochemical, fluorescence, high throughput; 5,600 tested, 81% active; GDH-TPI coupled enzyme counterscreen; inhibition, % at 1 µM; shares compounds with FBA Mtb inh; in the data active = inhibition above about 10%
PrPC TRFRET cf = confirmation of inhibitors of cell surface human prion protein, confirmation, cell-based, TR-FRET; shares compounds with PrPC surface inh; cell surface PrPC level; inhibition, % at 13.8 µM; 1,500 tested, 65% active; in the data active = inhibition above about 25%
LD9 tox = cytotoxicity in LD9 cells, cytotoxicity control for cell surface PrPc inhibitor project, cell-based, luminescence, high throughput | shares compounds with PrPC surface inh | luminescence viability | inhibition, % at 13.8 µM | 1,500 tested, 29% active | AID 743201, 2013; in the data active = inhibition above about 9.5%
* marks the source's active call; other numbers are inactive results; . = not tested or not shown. Hits are enriched below; roughly 3.8% of the tested compounds scored in any of these assays. Rule as the data show it, unless noted: active = inhibition above about 27%; inactive = the rest.

SMILES | PrP UTR inh | PrPC surface inh | FBA Mtb inh | Mtb hypoxia rep | Yp Topo-I inh | GDH-TPI counter-1 | PrP 5UTR single | PrPC TRFRET cf | LD9 tox | others
COc1ccc2c(c1)[nH]c1c(=O)n(N=CC3C(C)C=C(C)CC3C)c(=O)[nH]c12 (stereo unspecified) | . | . | . | 10 | . | . | . | . | .
COC(=O)c1cccc(NC(=O)/C(=C\c2ccco2)NC(=O)c2ccco2)c1 | . | -7 | -5 | . | 10 | 25 | . | . | .
O=C(NN=Cc1ccc(OC(=O)c2cccs2)cc1)c1ccc(F)cc1 | . | . | . | 10 | . | . | . | . | .
Cc1cc(=O)n2c(nc3ccccc32)s1 | . | 0 | -2 | . | -3 | 5 | . | . | .
COc1ccc(-c2cc(=O)oc3cc(OC(C)C(=O)NC4CC4)ccc23)cc1 (stereo unspecified) | -25 | -1 | 1 | . | 4 | 4 | . | . | .
C=C1C(=O)OC2C1CCC(C)=CCC[C@@]1(C)OC21 (stereo partly specified) | . | . | . | 20 | . | . | . | . | .
Cc1ccc(C(=O)n2c(N)nc3ccccc32)cc1 | 74* | 25* | -4 | -20 | -3 | 5 | 55* | -3 | 3
CC(=O)O[C@H]1C(=O)[C@@]2(C)[C@H]([C@H](OC(=O)c3ccccc3)[C@]3(O)C[C@H](OC(=O)[C@H](O)C(NC(=O)c4ccccc4)c4ccccc4)C(C)=C1C3(C)C)[C@]1(OC(C)=O)CO[C@@H]1C[C@@H]2O (stereo partly specified) | 70* | 31* | 0 | . | 6 | -2 | 88* | 27* | 8
O=C1NC2C(=CC(O)C(O)C2O)c2cc3c(c(O)c21)OCO3 (stereo unspecified) | 88* | 89* | 9 | . | -5 | 8 | 95* | 97* | 55*
CCOc1ccc2nc(-c3ccccc3)nc(SCC(=O)Nc3ncc(C)s3)c2c1 | -19 | 4 | 4 | 0 | -1 | 11 | . | . | .
O=c1cc(-c2ccc(Cl)c(Cl)c2)[nH][nH]1 | 57* | 0 | -4 | 0 | -13 | 8 | -20 | . | .
Nc1nc(F)nc2c1ncn2[C@@H]1O[C@H](CO)[C@@H](O)[C@H]1O | 94* | 45* | 3 | . | 4 | 1 | 94* | 44* | 54*
Cc1cc(C)c2c(N)c(C(=O)Nc3ncc(C)s3)sc2n1 | 89* | -28 | 43* | 7 | 1 | 20 | 84* | . | . | Mtb FBA confirm=121*;GDH-TPI counter-2=119*
Cc1cccc(C2C3C(=O)N(Cc4ccccc4)C(=O)C3[C@]3(Cc4ccccc4)C(=O)N(c4cccc(Cl)c4)C(=O)N23)c1 (stereo partly specified) | . | . | . | -3 | . | . | . | . | .
O=C1NC2C(O)C(O)C(O)C(O)C2c2cc3c(c(O)c21)OCO3 (stereo unspecified) | 61* | 90* | 1 | . | 5 | 7 | 83* | 100* | 32*
CS(=O)(=O)Nc1ccccc1C(=O)NCC1(N2CCCCC2)CCCCC1 | 67* | 3 | 45* | -5 | -1 | -2 | -4 | . | . | Mtb FBA confirm=9;GDH-TPI counter-2=-5
Nc1ncnc2c(C3OC(CO)C(O)C3O)scc12 (stereo unspecified) | 58* | 55* | 74* | . | 9 | 10 | 82* | . | . | Mtb FBA confirm=180*;GDH-TPI counter-2=119*
CCCCC(=O)NC(c1ccc(C(C)C)cc1)c1ccc2cccnc2c1O (stereo unspecified) | 38 | 13 | -1 | 1 | 0 | 2 | . | . | .
NC1=C(Cl)C(=O)c2ccc(S(N)(=O)=O)cc2C1=O | 96* | 34* | 0 | . | -11 | 11 | 96* | 44* | 98*
